From PubChem BioAssay
Shiga toxin inh: Shiga toxin inhibition. hit rate 9.2% among 290,000. Vero cells, Shiga toxin protein synthesis inhibition reporter. inhibition, % at 38.7 µM; in the data active = inhibition mostly above about 28%, no sharp cut-off; inactive = mostly below about 43%
NS1 inh: blocks influenza NS1 protein function | Potency, µM (highest dose often 46.1 µM) | hit rate 0.4% among 270,000 | AID 2326; note: actives are rising curves; nearly all actives have a fitted effect of over 50% in size
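Compounds were scored for reversing the slow growth caused by influenza A NS1 in S. cerevisiae, measured by optical density at 600 nm. Assay medium contained 2% galactose at pH 6.0; NS1-free yeast of the same strain were the positive control.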
Cycloheximide cs: counter-screen for Shiga toxin inhibitors: cycloheximide protein synthesis inhibition; hit rate 12% among 300,000; cell reporter, cycloheximide protein synthesis inhibition counterscreen; max response, %; in the data active = max response mostly above about 13%, no sharp cut-off; inactive = mostly below about 14%; note: read at 38.3 µM for the half of the compounds with a filed dose
SARS PLP yeast: blocks SARS-CoV papain-like protease in a yeast assay | Potency, µM (top dose mostly 32.9 µM), hits mostly activators | S. cerevisiae expressing SARS-CoV PLpro, growth rescue | AID 485353 | hit rate 0.19% among 330,000; note: nearly all actives have a fitted effect of over 55% in size
Numbers stand for hits; . = inactive; ? = inconclusive; / = no result shown. A selection: hits, their analogues and other compounds. The true share with any hit is near 12%. Unless noted, calls come from the whole dose curve.

SMILES	Shiga toxin inh	NS1 inh	Cycloheximide cs	SARS PLP yeast
CC(NC(=O)c1cc2cc(Br)ccc2oc1=N)c1ccccc1 (centres undefined)	.	.	.	.
Clc1ccc(-c2cc(-c3ccccc3)on2)cc1	/	/	/	.
COC(=O)c1ccc(-c2ncc[nH]2)cc1	.	.	24	.
CCc1ccc(N2CC(C(=O)Nc3nc4ccc(S(C)(=O)=O)cc4s3)CC2=O)cc1 (centres undefined)	66.9	.	17.1	.
CCOc1cc(CNc2ccc3c(c2)CCC3)ccc1O	.	.	33.8	.
O=[N+]([O-])c1ccc(COc2ccc(CNc3ccccc3)cc2)cc1	.	.	36	.
COc1cc(/C=C/C(=O)OCC(=O)c2ccc(S(=O)(=O)N3CCCCC3)cc2)cc(OC)c1OC	/	/	/	.
CCN(CC)S(=O)(=O)c1cc(C(=O)OCC(=O)Nc2ccc(-c3nc4ccc(C)cc4s3)cc2)ccc1F	92.4	.	63.1	.
COc1ccc(/C=N/Nc2ncnc(Cl)c2N)cc1OC	.	.	13.9	.
O=Cc1cccc(OC(=O)c2ccc(Cl)cc2Cl)c1	.	.	26	.
COc1cccc(C(=O)NCC(=O)N/N=C/c2cccnc2)c1	.	.	.	.
O=C(Nc1cccnc1)c1ccccc1Oc1ccccc1	.	.	.	.
Cc1[nH]c2ccccc2c1/C=N/NC(=S)NC(C)C	.	.	.	.
COc1cc(OC)c(C(=O)Nc2cccnc2)cc1OC	.	.	.	.
C/C(=N\NC(=O)c1csc2ccccc12)c1ccc(O)cc1	.	.	18	.
COc1cc(CNc2ncnc3ccc(-c4c(C)noc4C)cc23)cc(OC)c1OC	.	/	.	/
Cc1ccc(S(=O)(=O)N2CCN(C(=O)CCC(=O)NCc3ccc(F)cc3)CC2)cc1	.	.	.	.
O=C(CCl)Nc1cn(-c2ccccc2)nc1-c1ccc(F)cc1	.	/	24.2	.
COc1ccc(-c2ccc(SCC(=O)Nc3cccc(C(C)=O)c3)nn2)cc1OC	97	/	40	.
CC(Sc1ccccn1)C(=O)Nc1ccc(S(N)(=O)=O)cc1 (centres undefined)	.	.	.	.
O=C(Nc1cccnc1)c1ccc2ccccc2c1O	39	.	33	.
CN(C(=O)NC(=O)C1=C(N2CCOCC2)/C(=C/c2ccccc2)CC1)S(C)(=O)=O	53	.	29	.
Cc1cc2c(=O)n(Cc3ccco3)c(SCC(=O)N3CCCc4ccccc43)nc2s1	.	.	12	.
COc1cc2c(cc1OC)[C@@H](NC(=O)CCc1ccccc1)[C@H](OCc1ccccc1)C2	/	/	/	.
Cc1nc(Nc2cccc(C(C)O)c2)c2nnn(Cc3ccccc3F)c2n1 (centres undefined)	.	.	.	.
SMILES	Shiga toxin inh	NS1 inh	Cycloheximide cs	SARS PLP yeast
COc1ccccc1N(CC(=O)NCc1ccccc1)C(=O)CCC(=O)Nc1nccs1	.	.	.	.
O=C(N/N=C1/CCc2ccccc21)C1CC1	92	/	33	.
O=C(NCCN1CCOCC1)c1cnn2c1NC(c1cccs1)CC2C(F)(F)F (centres undefined)	.	/	.	.
O=C(NCCc1ccccc1)c1c(F)cccc1F	99.1	.	39.1	.
COc1ccc(-c2c(=O)n(OCc3nc4ccccc4[nH]3)c3ccccc3[n+]2[O-])cc1	.	.	28.7	.
O=C(CON1C(=O)c2ccccc2C1=O)c1ccccc1	/	.	/	/
C=CCC(O)[C@H](Cc1cnc2ccccc2c1)[C@H](/C=C/CCCC)c1ccccc1 (some centres undefined)	.	/	.	/
O=C(CSCC(=O)NCc1ccco1)NCc1ccco1	.	.	.	.
CCCn1c(SCC(=O)Nc2nnc(C)s2)nnc1C1CC1	.	.	.	.
CCOC(=O)C1=C(C)N=c2s/c(=C\c3ccc(O)c([N+](=O)[O-])c3)c(=O)n2C1c1ccccc1OC (centres undefined)	.	.	.	.
CCCSc1nc(=O)n2cc(C)ccc2n1	57	.	33	.
Cc1ccccc1Nc1nc(N)nc(COC(=O)c2ccco2)n1	/	/	/	.
COc1ccc(Cc2nnc(NC(=O)Nc3ccc(C)cc3)s2)cc1OC	43.0	.	15.3	.
CC(=O)Nc1nn(C)c2nc(C)cc(C)c12	.	.	.	.
CCCC(=O)NC(=S)Nc1ccc(N2CCOCC2)c(Cl)c1	43.6	.	19.0	.
O=C(Nc1ccccc1F)Nc1cc(S(=O)(=O)N2CCOCC2)ccc1N1CCCC1	.	/	.	.
NS(=O)(=O)c1ccc(N/N=C/C=C/c2ccccc2[N+](=O)[O-])cc1	80	.	37	.
O=C(O)c1cccc2c1C(=O)c1ccc(-c3ccc(Cl)c(C(F)(F)F)c3)cc1S2(=O)=O	/	/	/	.
CCn1cc(C2=NC(C(C)C)CO2)c2ccccc21 (centres undefined)	.	.	.	.
CCN1C(=S)SC(=O)C1=C1C=C(C)N(CCOC)C(C)=C1	106.7	.	44.2	.
Cc1ccc2nc3c(cc2c1)CN(Cc1ccco1)C(=NCC1CCCO1)S3 (centres undefined)	.	.	.	.
O=C(NCCCN1CCOCC1)c1cn(-c2ccccc2)nc1-c1ccc(Br)cc1	/	/	/	.
O=C(Nc1ccc2oc(=O)ccc2c1)c1ccco1	30.8	.	22.3	.
COC(=O)Cc1[nH]n(-c2nc3ccccc3s2)c(=O)c1C(C)=Nc1ccc(Cl)cc1	70	.	39	.
COc1ccccc1OCCn1c(=O)n(C)c2ccccc21	27.6	.	20.8	.
SMILES	Shiga toxin inh	NS1 inh	Cycloheximide cs	SARS PLP yeast
CN(C)CCN(c1ccccn1)c1ccccn1	/	.	/	/
CC(=O)Nc1cccc(C(=O)NC2CCCc3c2cnn3-c2cc(C)cc(C)c2)c1 (centres undefined)	.	.	25	.
N#Cc1c(NC(=O)C2CCCO2)sc2c1CCCCCC2 (centres undefined)	84	.	39	.
COc1ccc(/C=N/N2C(=O)CSC2=S)cc1	.	.	.	/
CC(C)(C)OC(=O)NCCCCCO	27	/	27	/
O=C(N/N=C/c1cccs1)c1cccc(NC(=O)c2ccccc2Cl)c1	.	.	18	.
CCN(CC(=O)Nc1ccc2c(c1)OCCO2)C(=O)/C=C/c1ccccc1	.	/	36	.
CCOc1ccc2nc3c(cc2c1)CN(CCCO)C(=NCCOC)S3	.	.	.	.
Cc1cccc(N(C(=O)Nc2ccccc2)C2=NCC(C)S2)c1 (centres undefined)	66	.	30	.
C(=C\c1ccccc1)/C=N/N1CCN(Cc2ccccc2)CC1	43	/	27	.
COCCN=c1scc(-c2cccs2)n1/N=C/c1ccc(O)c(O)c1O	54.6	?	32.4	.
Cc1cc2ccccc2n1CCNC(=O)c1cccs1	31.5	?	17.0	.
Cc1[nH]c(SCC(=O)Nc2cc(S(C)(=O)=O)ccc2Cl)nc1Cc1ccccc1	/	/	/	.
Clc1ccccc1CO/N=C1\CCCc2nonc21	.	.	15	.
O=C(Nc1ccc(N2CCOCC2)c(Cl)c1)c1cc2ccccc2o1	71.2	.	39.2	.
O=c1c2ccccc2nc(-c2ccccc2)n1Cc1ccccc1	83.1	.	.	.
O=C(NCc1ccc(F)cc1)Nc1cccc(Cl)c1	62.4	/	27.9	.
N#Cc1nc(-c2cccs2)oc1NCCc1ccccc1	74.2	.	.	.
CC(C)C(NS(=O)(=O)c1cccs1)C(=O)N1CCC(C(N)=O)CC1 (centres undefined)	/	/	/	.
O=C(CSc1nnc(NC(=O)c2ccco2)s1)Nc1ccccc1F	.	.	.	.
Cc1cc(N(C)C)ccc1N=Nc1ccc2ncccc2c1	95	.	52	.
